These results are taken from PubChem BioAssay (NCI).

Where “and” joins values, the source holds several entries; their conditions need not be identical. Equal values may be shown once. Compounds without any hit were thinned out: in the full panel of roughly 83,000, 20% have a hit.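 Growth was measured after 48 h exposure to one concentration of compound in 96-well plates. Values under 10 count as active.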 Calls of active or inactive are those of the source.

The first assay deals with UACC-257 melanoma. Put plainly: NCI-60 one-dose screen, 48 h (100 = growth as untreated, 0 = no growth, -100 = all killed). To be noted: 10 µM unless noted.
With `Cn1ccnc1CN1CCSC(C(=O)Nc2ccccc2)C1` (stereo not given), the growth was 79.6% (inactive).

As to `COc1ccc(/C=C2/C(=O)N=C3N2NC(c2ccccc2)=CN3c2ccccc2)cc1`, the growth was 108% (inactive).

On to `Cc1oc2c(Cc3ccc(NC(=O)c4ccc(Cl)cc4)cc3)ncnc2c1C(=O)NO`, for which the growth was 84% (inactive).

Turning to `CCN1CCN(C(=O)[C@]23CC[C@@H](C)[C@H](C)[C@@H]2C2=CC[C@@H]4[C@@]5(C)CCC(=O)C(C)(C)[C@@H]5CC[C@@]4(C)[C@]2(C)CC3)CC1`, the growth is -23.9% (active).

Regarding `CC/C=C\C/C=C\C[C@H](O)C/C=C1/C(=O)C=C[C@@H]1C/C=C\CCCC(=O)OC`, the growth was -13.9% (active).

In the case of `COc1ccc(-c2nnc3n(C)c(=O)c4ccccc4n23)cc1O`, the growth was 49.8% (inactive).

As for `Cc1ccc(NC(=O)c2ccc(CN3CCN(C)CC3)cc2)cc1Nc1nccc(-c2cccnc2)n1`, the growth is 97.2% (inactive) and 29.6% (inactive).

With `OCCN1CCN(CC/C=C2\c3ccccc3Sc3ccc(Cl)cc32)CC1`, the growth was -83.9% (active) and -94.1% (active).

For the compound `COc1cc(-c2nn(-c3cccc(NC(=O)CCN4CCN(C)CC4)c3)cc2-c2ccncc2)ccc1Cl`, the growth was 39.3% (inactive).

`Cc1cnc(C(=O)NNc2nc3sc4c(c3c(=O)[nH]2)C(C)CCC4)cn1` (stereo not given): the growth was 1.78% (active).

In the case of `Cc1nc(-n2[nH]c(=O)ccc2=O)sc1N=Nc1ccccc1`, the growth is 109% (inactive).

On to `CC(=O)c1c(C)nc(SCC(=O)Nc2ccc(Cl)cc2)n1-c1ccc(Cl)cc1`, for which the growth is 94.5% (inactive).

For the compound `C[N+]1=C(/C=C\C=C\c2ccccc2)C(C)(C)c2ccccc21`, the growth was 8.91% (active).

`COc1cc(/C=C(/c2ccccc2)[N+](=O)[O-])c(OC)c2c1OCO2`: the growth was 17.3% (inactive).

For `C=C1C(=O)O[C@H]2[C@H]1CC/C(COC(=O)NCCCCNC(=O)OC/C1=C/CC[C@@]3(C)O[C@H]3[C@H]3OC(=O)C(=C)[C@@H]3CC1)=C\CC[C@@]1(C)O[C@@H]21`, the growth was 2.94% (active).

Turning to `COc1ccc(N2CCN(S(=O)(=O)c3oc(-c4ccccc4)nc3C#N)CC2)cc1`, the growth was 88% (inactive).

Turning to `COc1ccc(-c2cc3cnc4ccccc4c3oc2=O)cc1`, the growth was 96.4% (inactive).

Take `CCOC(=O)c1nc2c3ccccc3cnn2c1C(=O)c1ccc(OC)cc1`: the growth is 95.4% (inactive).

Turning to `Cc1ccc2c(c1)C(C)Cc1c(ncnc1-n1cnc3cc(C)ccc31)N2C` (stereo not given), the growth was 25.6% (inactive).

Regarding `CCN1C(=O)N(c2ccccc2)C2NC(=S)N(/N=C/C=C/c3ccccc3)C21` (stereo not given), the growth is 39.5% (inactive).

On to `COc1ccc(-c2[nH]c3ccccc3c2-c2ccc(OC)cc2)cc1`, for which the growth is 72% (inactive).

As to `COc1ccc(Cn2cc(C(=O)Nc3cccnc3Nc3ccccc3)nn2)cc1`, the growth was 110% (inactive).

With `CSc1nnc(-c2cc3c([nH]c4ccccc43)c(-c3cccc(O)c3)n2)n1-c1ccc(C)cc1`, the growth was 42.5% (inactive).

Regarding `CN(Cc1ccccc1)c1nc(Cl)c(C2CC(c3ccc4c(c3)OCO4)=NN2c2cc(Cl)cc(Cl)c2)s1` (stereo not given), the growth is 106% (inactive).

For the compound `COc1ccc(C2Nc3nc(SC)nc(N)c3N=C3c4ccccc4CCC32)cc1` (stereo not given), the growth was 122% (inactive).

As to `CCN(CC)CCOc1ccc(/C(=C(\Cl)c2ccccc2)c2ccccc2)cc1`, the growth is -57.9% (active) and 45.8% (inactive).

Consider `O=C1/C(=C/c2ccccc2)CN(C(=O)C(Cl)Cl)C/C1=C\c1ccccc1`, for which the growth was 25% (inactive).

As for `Cc1ccc(S(=O)(=O)OC[C@@]2(C)CC[C@]3(C)CC[C@]4(C)C(=CC[C@@H]5[C@@]6(C)CCCNC(C)(C)[C@@H]6CC[C@]54C)[C@@H]3C2)cc1`, the growth was -58.7% (active).

With `O=C1/C(=C/c2cn(-c3ccccc3)nc2-c2ccccc2)SC(=S)N1c1ccc(Cl)cc1`, the growth was 89.8% (inactive).

For `O=c1ccc2nc(-c3ccccn3)nn(-c3ccccc3)c-2c1`, the growth is 60.3% (inactive).

For the compound `C[C@@H]1CC[C@@H]2[C@@H]1[C@H](OC(=O)/C=C/c1ccccc1)[C@]1(c3ccccc3)C[C@@H](NC(=O)CO)[C@@]2(C)O1`, the growth was 93% (inactive).

The next assay relates to M14 melanoma. The description is as above. The note with it: 10 µM unless noted.
Turning to `COc1ccc2c(c1)c(-c1nc(-c3c[nH]c4c(Cl)nccc34)cs1)cn2C`, the growth was 90.8% (inactive).

For `C[C@]12CCc3c(ccc4cc(O)ccc34)[C@@H]1C[C@H](O)[C@@H]2O`, the growth is 103% (inactive).

Turning to `ON=C1CCCCCCCC1`, the growth is 102% (inactive) and 101% (inactive).

In the case of `CCCCCCCCCCCCCCCC[N+](C)(C)CCN(Cc1ccc(OC)cc1)c1ncccn1`, the growth is -62.6% (active) and -17.7% (active).

Turning to `Cc1nc2sc(C(=O)Nc3cccc4ncccc34)c(N)c2cc1C(C)O` (stereo not given), the growth is 62% (inactive).

Regarding `C=C[C@]1(C)C=C2CC[C@@H]3C(C)(C)C(=O)CC[C@@]3(C)[C@@H]2CC1`, the growth is 103% (inactive).

For `CC[C@H](C)[C@H](NC(=O)[C@H](CCCCN)NC(=O)[C@H](CCCCN)NC(=O)[C@@H](NC(=O)[C@@H](NC(=O)[C@@H](N)Cc1cnc[nH]1)[C@@H](C)CC)[C@@H](C)CC)C(=O)N[C@@H](CCCNC(=N)N)C(=O)N[C@H](C(=O)N[C@@H](Cc1c[nH]c2ccccc12)C(=O)N[C@@H](Cc1ccc(O)cc1)C(=O)N[C@@H](CCCNC(=N)N)C(=O)N[C@@H](CCCCN)C(=O)N[C@@H](C)C(=O)N[C@@H](Cc1c[nH]c2ccccc12)C(=O)N[C@@H](Cc1cnc[nH]1)C(=O)N[C@H](C(=O)N[C@@H](CC(C)C)C(=O)NCC(=O)N[C@@H](CCCCN)C(=O)N[C@H](C(N)=O)C(C)C)C(C)C)[C@@H](C)O`, the growth was -12% (active).

Regarding `CC(=O)N1N=C(c2ccc(F)cc2)CC1c1sc(N(C)Cc2ccccc2)nc1Cl` (stereo not given), the growth is 95.2% (inactive).

With `Cn1ccnc1CN1CCSC(C(=O)Nc2ccccc2)C1` (stereo not given), the growth was 98.1% (inactive).

As for `COc1ccc(/C=C2/C(=O)N=C3N2NC(c2ccccc2)=CN3c2ccccc2)cc1`, the growth is 98.3% (inactive).

With `Cc1oc2c(Cc3ccc(NC(=O)c4ccc(Cl)cc4)cc3)ncnc2c1C(=O)NO`, the growth is 99.6% (inactive).

For the compound `CCN1CCN(C(=O)[C@]23CC[C@@H](C)[C@H](C)[C@@H]2C2=CC[C@@H]4[C@@]5(C)CCC(=O)C(C)(C)[C@@H]5CC[C@@]4(C)[C@]2(C)CC3)CC1`, the growth is -41.6% (active).

On to `CC/C=C\C/C=C\C[C@H](O)C/C=C1/C(=O)C=C[C@@H]1C/C=C\CCCC(=O)OC`, for which the growth is -23% (active).

For `COc1ccc(-c2nnc3n(C)c(=O)c4ccccc4n23)cc1O`, the growth was 3.13% (active).

`Cc1ccc(NC(=O)c2ccc(CN3CCN(C)CC3)cc2)cc1Nc1nccc(-c2cccnc2)n1`: the growth was 113% (inactive) and 82.7% (inactive).

As for `OCCN1CCN(CC/C=C2\c3ccccc3Sc3ccc(Cl)cc32)CC1`, the growth was -98.7% (active) and -88.3% (active).

For the compound `COc1cc(-c2nn(-c3cccc(NC(=O)CCN4CCN(C)CC4)c3)cc2-c2ccncc2)ccc1Cl`, the growth was -41.6% (active).

For `Cc1cnc(C(=O)NNc2nc3sc4c(c3c(=O)[nH]2)C(C)CCC4)cn1` (stereo not given), the growth is 0.29% (active).

On to `Cc1nc(-n2[nH]c(=O)ccc2=O)sc1N=Nc1ccccc1`, for which the growth is 97.7% (inactive).

Take `CC(=O)c1c(C)nc(SCC(=O)Nc2ccc(Cl)cc2)n1-c1ccc(Cl)cc1`: the growth is 98.4% (inactive).

`C[N+]1=C(/C=C\C=C\c2ccccc2)C(C)(C)c2ccccc21`: the growth was 20.5% (inactive).

`COc1cc(/C=C(/c2ccccc2)[N+](=O)[O-])c(OC)c2c1OCO2`: the growth is 11.9% (inactive).

On to `C=C1C(=O)O[C@H]2[C@H]1CC/C(COC(=O)NCCCCNC(=O)OC/C1=C/CC[C@@]3(C)O[C@H]3[C@H]3OC(=O)C(=C)[C@@H]3CC1)=C\CC[C@@]1(C)O[C@@H]21`, for which the growth was 11.5% (inactive).

Turning to `COc1ccc(N2CCN(S(=O)(=O)c3oc(-c4ccccc4)nc3C#N)CC2)cc1`, the growth is 47.4% (inactive).

As for `COc1ccc(-c2cc3cnc4ccccc4c3oc2=O)cc1`, the growth is 106% (inactive).

Regarding `CCOC(=O)c1nc2c3ccccc3cnn2c1C(=O)c1ccc(OC)cc1`, the growth is 101% (inactive).

Take `Cc1ccc2c(c1)C(C)Cc1c(ncnc1-n1cnc3cc(C)ccc31)N2C` (stereo not given): the growth was 17.7% (inactive).

`CCN1C(=O)N(c2ccccc2)C2NC(=S)N(/N=C/C=C/c3ccccc3)C21` (stereo not given): the growth is 0.94% (active).

`COc1ccc(-c2[nH]c3ccccc3c2-c2ccc(OC)cc2)cc1`: the growth was 34.9% (inactive).

In the case of `COc1ccc(Cn2cc(C(=O)Nc3cccnc3Nc3ccccc3)nn2)cc1`, the growth was 106% (inactive).

With `CSc1nnc(-c2cc3c([nH]c4ccccc43)c(-c3cccc(O)c3)n2)n1-c1ccc(C)cc1`, the growth was 6.07% (active).

As to `CN(Cc1ccccc1)c1nc(Cl)c(C2CC(c3ccc4c(c3)OCO4)=NN2c2cc(Cl)cc(Cl)c2)s1` (stereo not given), the growth is 99.5% (inactive).

For the compound `COc1ccc(C2Nc3nc(SC)nc(N)c3N=C3c4ccccc4CCC32)cc1` (stereo not given), the growth is 92.7% (inactive).

Take `CCN(CC)CCOc1ccc(/C(=C(\Cl)c2ccccc2)c2ccccc2)cc1`: the growth is -36.2% (active) and 43.3% (inactive).

`O=C1/C(=C/c2ccccc2)CN(C(=O)C(Cl)Cl)C/C1=C\c1ccccc1`: the growth is -27.6% (active).

Take `Cc1ccc(S(=O)(=O)OC[C@@]2(C)CC[C@]3(C)CC[C@]4(C)C(=CC[C@@H]5[C@@]6(C)CCCNC(C)(C)[C@@H]6CC[C@]54C)[C@@H]3C2)cc1`: the growth is -68.5% (active).

Take `O=C1/C(=C/c2cn(-c3ccccc3)nc2-c2ccccc2)SC(=S)N1c1ccc(Cl)cc1`: the growth was 65.8% (inactive).

For the compound `O=c1ccc2nc(-c3ccccn3)nn(-c3ccccc3)c-2c1`, the growth is 90.3% (inactive).

`C[C@@H]1CC[C@@H]2[C@@H]1[C@H](OC(=O)/C=C/c1ccccc1)[C@]1(c3ccccc3)C[C@@H](NC(=O)CO)[C@@]2(C)O1`: the growth is 105% (inactive).
